Inconclusive results are not listed. A structure can be active in one record and inactive in another. Calls of active or inactive are those of the source. How the source made its calls, unless noted: active means hit-call score of the fitted dose curve at least 0.9, where 1 is the maximum; inconclusive means response in the unintended direction; inactive means score below 0.9.
How the values were obtained:
[1] = system: Thyroperoxidase (TPO), gene 54314; assay: CCTE_Simmons_AUR_rTPO: CCTE's Amplex UltraRed Assay for Thyroperoxidase (TPO) Inhibition, Simmons Lab (AID 2283662)
How it was run: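 Rat thyroid microsomal TPO + 25 uM AUR in 200 mM K phosphate; cpd 5 nM–87.5 uM [final], 8 conc, 0.5% DMSO; 300 uM H2O2 starts rxn; 37C dark 30 min; endpoint FI 544/590 nm; n=3.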

[2] = CCTE_Simmons_CellTiterGLO_HEK293T: Viability Assessment in CCTE's Assays for Thyroperoxidase (TPO) Inhibition, Simmons Lab (AID 2283665);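 on AC50: cells exposed to compound for 24 h before readout; actives reduce ATP signal below DMSO vehicle meaning cytotoxicity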
How it was run: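 HEK293T cells in DMEM with 1% FBS were dosed with 8 concentrations (5 nM–87.5 uM final, 0.5% DMSO) for 24 hr at 37C; ATP content was read by CellTiter-Glo luminescence, loss-of-signal versus DMSO, three biological replicates.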

[3] = CCTE_Deisenroth_5AR_NBTE_donor: CCTE's 5alpha-reductase NanoBRET Target Engagement Assay […], Deisenroth Lab (AID 2284319; active means hit-call score of the fitted dose curve at least 0.9, where 1 is the maximum; inactive means score below 0.9); settings: actives raise or lower the signal
How it was run: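 Donor NanoLuc luminescence at 460-20 nm is the read-out, serving artifact detection. Transiently expressed SRD5A2-NanoLuc in HEK293T; 5 h total chemical exposure, testosterone tracer added for the final 2 h; fitting bidirectional relative to DMSO baseline.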

[4] = CCTE_Deisenroth_5AR_NBTE_acceptor: CCTE's 5alpha-reductase NanoBRET Target Engagement Assay - Autofluorescence Screen, Deisenroth Lab (AID 2284321; active means hit-call score of the fitted dose curve at least 0.9, where 1 is the maximum; inactive means score below 0.9;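 further: compound fluorescence in the acceptor channel under 460 nm excitation flags autofluorescence artifacts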); settings: actives raise or lower the signal
How it was run: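 Autofluorescence counter-screen: chemicals at an assumed nominal 100 uM in DMSO were scanned in three independent runs with 460 nm excitation. Gain or loss of acceptor signal was fitted bidirectionally against DMSO.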

[5] = system: SRD5A2 (gene 6716); assay: CCTE_Deisenroth_5AR_NBTE_ratio: CCTE's 5alpha-reductase NanoBRET Target Engagement Assay - Ratio, Deisenroth Lab (AID 2284322; active means hit-call score of the fitted dose curve at least 0.9, where 1 is the maximum; inactive means score below 0.9); settings: actives raise or lower the signal
How it was run: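 Reverse-transfect HEK293T with pNLF1-C-SRD5A2, express 20 h. Pre-incubate cells with chemical 3 h (8-point series, 10 nM - 29.9 uM, duplicate). Add testosterone tracer, 2 h more. Add substrate/inhibitor, read donor and acceptor emission.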

[6] = target: Steroid hormone receptor ERR1 (Homo sapiens) (UniProt P11474); assay: ATG_ERRa_TRANS: Attagene TRANS-FACTORIAL HepG2 Assay for human Estrogen-Related Receptor alpha (ERRa) (AID 2282971); settings: HepG2 Attagene TRANS reporter, ERRa transactivation
How it was run: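 HepG2 cells transiently transfected with GAL4-UAS reporter units and chimeric NR-Gal4 constructs; after 24 hour compound incubation, reporter mRNA quantified by RT-PCR, fluorescent labelling and capillary electrophoresis, gain of signal versus DMSO.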

[7] = target: Muscarinic acetylcholine receptor M2 (Homo sapiens) (UniProt P08172); assay: NVS_GPCR_hM2: NovaScreen (NVS) G Protein-Coupled Receptor Assay for human Muscarinic, M2 Receptor (AID 2283273)
How it was run: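 Cell-free radioligand binding using membranes from CHO cells expressing the receptor; filter-based scintillation counting after 1 hour of compound exposure. Loss of specific binding relative to DMSO baseline; primary screen at 25 uM in duplicate, actives then run in concentration series.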

[8] = target: sheep Cyclooxygenase-1 (Cox1), PTGS1 (gene 443551) (UniProt P05979); assay: NVS_ENZ_oCOX1: NovaScreen (NVS) Enzymatic Assay for sheep Cyclooxygenase-1 (Cox1) (AID 2283239);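 further: actives reduce cyclooxygenase activity so potencies are for inhibitors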
How it was run: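 COX1 from ovine seminal vesicles, activity read colorimetrically about 0.66 h after dosing. Primary screen in duplicate at 25 uM; actives retested in concentration series; loss of signal fitted versus DMSO.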

[9] = read-out: Vascular cell adhesion molecule 1 (VCAM1), VCAM1 (gene 7412); assay: BSK_BF4T_VCAM1: BioMAP Diversity Plus: BF4T Assay for Vascular cell adhesion molecule 1 (VCAM1) Biomarker Activity (AID 2284249; active means hit-call score of the fitted dose curve at least 0.9, where 1 is the maximum; inactive means score below 0.9); settings: primary human bronchial epithelial cells with fibroblasts
How it was run: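 Human bronchial epithelial cell and dermal fibroblast co-culture exposed 24 h. VCAM-1 measured by ELISA; parallel SRB total-protein staining for cytotoxicity. Fitted in positive direction relative to DMSO.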

[10] = read-out: Interleukin-8 (IL8), CXCL8 (gene 3576); assay: BSK_BF4T_IL8: BioMAP Diversity Plus: BF4T Assay for Interleukin-8 (IL8) Biomarker Activity (AID 2284263; active means hit-call score of the fitted dose curve at least 0.9, where 1 is the maximum; inactive means score below 0.9); settings: primary human bronchial epithelial cells with fibroblasts
How it was run: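 Human bronchial epithelial cells with dermal fibroblasts co-culture; IL-8 measured by ELISA 24 hours after dosing, fitted vs DMSO. Cytotoxicity tracked in parallel cultures by SRB total-protein staining.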

[11] = read-out: Interleukin-8 (IL8), CXCL8 (gene 3576); assay: BSK_IMphg_IL8: BioMAP Diversity Plus: IMphg Assay for Interleukin-8 (IL8) Biomarker Activity (AID 2284277; active means hit-call score of the fitted dose curve at least 0.9, where 1 is the maximum; inactive means score below 0.9); settings: primary human endothelial cells with macrophages
How it was run: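 Co-culture of human venular endothelial cells and macrophages exposed to chemicals for 24 h; IL-8 quantified by ELISA and compared against the DMSO baseline, with SRB total-protein staining in parallel cultures for cytotoxicity.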

[12] = read-out: Interleukin-1 alpha (IL1a), IL1A (gene 3552); assay: BSK_IMphg_IL1a: BioMAP Diversity Plus: IMphg Assay for Interleukin-1 alpha (IL1a) Biomarker Activity (AID 2284290; active means hit-call score of the fitted dose curve at least 0.9, where 1 is the maximum; inactive means score below 0.9); settings: primary human endothelial cells with macrophages
How it was run: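 Human venular endothelial cells co-cultured with macrophages, IMphg system. IL-1α is measured by ELISA 24 h after dosing and fitted in the positive direction against DMSO. Cytotoxicity is assessed by SRB staining of parallel cultures.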

[13] = CCTE_Shafer_MEA_dev_mutual_information_norm: CCTE's Neural Network Formation Assay for Mutual Information Normalization, Shafer Lab (AID 2284091; active means hit-call score of the fitted dose curve at least 0.9, where 1 is the maximum; inactive means score below 0.9;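 on AC50: mutual information between electrodes summarised as area under curve across four recording days; potency is for a decrease in mutual information relative to DMSO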)
How it was run: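 Rat cortical cultures, 48-well MEA, continuous exposure DIV 0–12 with full media/compound change DIV 5 and 9. Readout: inter-electrode mutual information, AxIS adaptive spike detection; AUC across DIV 5/7/9/12 recordings; DMSO baseline, negative fitting direction.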

[14] = CCTE_Shafer_MEA_dev_correlation_coefficient_mean: CCTE's Neural Network Formation Assay for Mean Correlation Coefficient, Shafer Lab (AID 2284093; active means hit-call score of the fitted dose curve at least 0.9, where 1 is the maximum; inactive means score below 0.9;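 on AC50: well mean pairwise spike train correlation integrated as AUC over recording days 5 to 12; potency fitted for loss of correlation relative to DMSO vehicle wells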)
How it was run: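 Rat cortical cultures, 1.5 x 10^5 cells/well, dosed from day 0 for 12 days. Spontaneous spikes recorded DIV 5/7/9/12; electrode-pair correlation coefficients averaged, AUC taken. Fit in loss direction vs DMSO.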

[15] = target: PGR (gene 5241) (UniProt P06401); assay: TOX21_PR_BLA_Followup_Antagonist_ratio: Tox21 HEK293 Progesterone Receptor (PR) Antagonism Beta-lactamase Follow-Up Assay, Ratio (AID 2283934)
How it was run: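 PR-UAS-bla HEK293T cells in medium with 2% charcoal-stripped FBS were treated with compounds plus 1 nM (final) promegestone (R5020) for 16 hr at 37C. LiveBLAzer B/G FRET substrate was then added for 2 h at room temperature; signal is cleaved/uncleaved substrate ratio versus DMSO.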

[16] = TOX21_PR_BLA_Followup_Agonist_viability: Viability Assessment in the Tox21 HEK293 Progesterone Receptor (PR) Agonism Beta-lactamase Follow-Up Assay (AID 2283935);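 further: signal loss means lower viability so actives are cytotoxic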
How it was run: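 PR-UAS-bla HEK293T cells in 2% charcoal-stripped FBS medium, compound added after 6 hr plating, 16 hr at 37C/5% CO2. After bla FRET read, CellTiter-Glo added; luminescence read after 30 min at room temperature; signal loss marks cytotoxicity.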

[17] = TOX21_PR_BLA_Followup_Antagonist_viability: Viability Assessment in the Tox21 HEK293 Progesterone Receptor (PR) Antagonism Beta-lactamase Follow-Up Assay (AID 2283936);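 further: hits lower the luminescence signal meaning cytotoxicity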
How it was run: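 PR-UAS-bla HEK293T cells (3,000/well, 2% charcoal-stripped FBS) given compound plus R5020 agonist, 16 h at 37C. CellTiter-Glo added after bla read, 30 min at room temperature; luminescence loss indicates cytotoxicity.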

[18] = target: PGR (gene 5241) (UniProt P06401); assay: TOX21_PR_LUC_Followup_Antagonist: Tox21 HEK293 Progesterone Receptor (PR) Antagonism Luciferase Follow-Up Assay (AID 2283938);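 further: curve fitted upward as signal gain over DMSO baseline despite antagonist label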
How it was run: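 HEK293-PR-A-luc cells, 3,000/well, preincubated 5 h at 37C before compound addition in DMSO; 16 h compound exposure at 37C. ONE-Glo luciferase luminescence read after 30 min at room temperature, fitted relative to DMSO baseline.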

[19] = target: THRB (gene 7068) (UniProt P10828); assay: TOX21_TRB_BLA_Antagonist_Followup_ratio: Tox21 Thyroid Hormone Receptor beta Antagonism Beta-lactamase (BLA) Follow-Up Assay, Ratio (AID 2283958)
How it was run: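 GAL4-DBD/human TRβ-LBD fusion in GeneBLAzer UAS-bla HEK293T cells, 3,000 cells/well in phenol red-free DMEM with 2% charcoal-stripped FBS; compounds at 11 concentrations in triplicate, 18 h at 37C. CCF4-AM substrate 2 h, 460:530 nm ratio relative to DMSO.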

[20] = target: THRB (gene 7068) (UniProt P10828); assay: TOX21_TRB_COA_Antagonist_Followup_ratio: Tox21 Thyroid Hormone Receptor beta Antagonism through Coactivator Recruitment Follow-Up Assay, Ratio (AID 2283967)
How it was run: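 Cell-free TR-FRET coactivator recruitment with GST-tagged TRβ LBD (5.0 nM) and fluorescein-labeled SRC-2 peptide (200 nM) detected by terbium anti-GST antibody (2 nM). The 520:495 nm emission ratio was normalized to DMSO (0%) and T3 (100%).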

Chain of PGR (gene 5241) (P06401 whole entry, looked up): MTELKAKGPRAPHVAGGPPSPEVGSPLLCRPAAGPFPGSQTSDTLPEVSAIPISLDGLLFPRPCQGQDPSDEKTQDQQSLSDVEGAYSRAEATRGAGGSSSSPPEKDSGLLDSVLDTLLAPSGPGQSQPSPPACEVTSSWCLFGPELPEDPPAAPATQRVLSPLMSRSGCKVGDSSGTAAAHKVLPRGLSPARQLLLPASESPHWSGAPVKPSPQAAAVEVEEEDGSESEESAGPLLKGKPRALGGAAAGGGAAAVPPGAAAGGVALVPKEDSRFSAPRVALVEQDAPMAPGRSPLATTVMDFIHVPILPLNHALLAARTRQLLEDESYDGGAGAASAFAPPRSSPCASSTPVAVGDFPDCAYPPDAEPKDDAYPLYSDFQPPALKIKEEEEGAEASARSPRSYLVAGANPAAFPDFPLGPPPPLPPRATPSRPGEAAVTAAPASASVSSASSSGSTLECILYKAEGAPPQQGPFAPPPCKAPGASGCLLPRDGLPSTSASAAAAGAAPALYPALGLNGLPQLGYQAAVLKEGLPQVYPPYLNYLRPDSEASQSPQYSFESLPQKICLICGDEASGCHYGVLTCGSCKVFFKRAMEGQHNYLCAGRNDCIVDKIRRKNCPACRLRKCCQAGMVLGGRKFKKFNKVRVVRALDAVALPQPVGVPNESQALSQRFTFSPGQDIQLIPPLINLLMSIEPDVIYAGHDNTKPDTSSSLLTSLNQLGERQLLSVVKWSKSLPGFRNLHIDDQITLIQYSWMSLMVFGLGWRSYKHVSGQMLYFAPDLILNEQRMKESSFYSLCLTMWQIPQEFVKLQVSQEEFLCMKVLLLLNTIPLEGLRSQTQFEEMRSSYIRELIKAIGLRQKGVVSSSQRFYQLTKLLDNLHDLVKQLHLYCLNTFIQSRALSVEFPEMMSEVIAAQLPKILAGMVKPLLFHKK
Chain of THRB (gene 7068) (P10828 whole entry, looked up, the tested form may be a part): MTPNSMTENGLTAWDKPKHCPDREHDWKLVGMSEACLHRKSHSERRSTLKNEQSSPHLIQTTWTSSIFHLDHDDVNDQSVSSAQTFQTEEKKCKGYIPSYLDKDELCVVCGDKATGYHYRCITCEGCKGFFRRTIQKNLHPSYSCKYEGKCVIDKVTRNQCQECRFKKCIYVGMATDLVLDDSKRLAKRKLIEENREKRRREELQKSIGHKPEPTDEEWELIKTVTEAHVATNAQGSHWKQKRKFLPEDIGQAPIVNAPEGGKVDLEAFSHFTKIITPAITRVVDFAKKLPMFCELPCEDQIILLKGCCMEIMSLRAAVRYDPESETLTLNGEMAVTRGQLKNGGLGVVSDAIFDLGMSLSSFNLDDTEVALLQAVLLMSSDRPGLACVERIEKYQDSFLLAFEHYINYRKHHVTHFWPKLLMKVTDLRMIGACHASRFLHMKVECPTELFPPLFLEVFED
Chain of Steroid hormone receptor ERR1 (Homo sapiens) (P11474 whole entry, looked up, the tested form may be a part): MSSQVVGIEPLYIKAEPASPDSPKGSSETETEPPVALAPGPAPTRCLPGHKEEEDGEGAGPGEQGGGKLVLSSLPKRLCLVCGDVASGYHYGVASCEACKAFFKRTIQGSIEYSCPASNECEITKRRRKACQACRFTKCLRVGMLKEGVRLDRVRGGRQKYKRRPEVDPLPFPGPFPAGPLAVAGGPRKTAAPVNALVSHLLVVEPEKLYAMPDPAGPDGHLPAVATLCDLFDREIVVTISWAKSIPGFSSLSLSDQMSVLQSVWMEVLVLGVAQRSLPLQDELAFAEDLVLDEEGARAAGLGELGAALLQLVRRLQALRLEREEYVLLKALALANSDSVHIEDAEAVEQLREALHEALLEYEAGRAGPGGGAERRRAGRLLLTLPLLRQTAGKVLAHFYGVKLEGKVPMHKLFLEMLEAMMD
Chain of sheep Cyclooxygenase-1 (Cox1), PTGS1 (gene 443551) (P05979 whole entry, looked up): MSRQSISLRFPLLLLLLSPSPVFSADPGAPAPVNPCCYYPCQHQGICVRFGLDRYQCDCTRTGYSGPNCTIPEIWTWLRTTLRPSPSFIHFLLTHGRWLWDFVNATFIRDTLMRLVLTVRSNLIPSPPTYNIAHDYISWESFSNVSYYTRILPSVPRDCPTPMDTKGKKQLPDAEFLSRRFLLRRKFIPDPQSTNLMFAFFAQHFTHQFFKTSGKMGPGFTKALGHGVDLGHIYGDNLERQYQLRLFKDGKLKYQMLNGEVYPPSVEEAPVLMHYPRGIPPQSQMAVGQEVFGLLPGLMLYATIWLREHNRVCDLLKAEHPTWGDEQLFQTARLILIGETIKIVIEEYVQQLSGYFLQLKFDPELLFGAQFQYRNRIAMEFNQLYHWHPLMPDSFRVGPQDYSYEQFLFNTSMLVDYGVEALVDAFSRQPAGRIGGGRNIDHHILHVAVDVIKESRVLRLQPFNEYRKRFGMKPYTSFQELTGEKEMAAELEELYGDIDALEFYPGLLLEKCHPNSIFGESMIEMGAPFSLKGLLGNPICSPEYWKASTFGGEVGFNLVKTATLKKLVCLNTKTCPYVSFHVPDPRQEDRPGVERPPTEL
Chain of Muscarinic acetylcholine receptor M2 (Homo sapiens) (P08172 whole entry, looked up): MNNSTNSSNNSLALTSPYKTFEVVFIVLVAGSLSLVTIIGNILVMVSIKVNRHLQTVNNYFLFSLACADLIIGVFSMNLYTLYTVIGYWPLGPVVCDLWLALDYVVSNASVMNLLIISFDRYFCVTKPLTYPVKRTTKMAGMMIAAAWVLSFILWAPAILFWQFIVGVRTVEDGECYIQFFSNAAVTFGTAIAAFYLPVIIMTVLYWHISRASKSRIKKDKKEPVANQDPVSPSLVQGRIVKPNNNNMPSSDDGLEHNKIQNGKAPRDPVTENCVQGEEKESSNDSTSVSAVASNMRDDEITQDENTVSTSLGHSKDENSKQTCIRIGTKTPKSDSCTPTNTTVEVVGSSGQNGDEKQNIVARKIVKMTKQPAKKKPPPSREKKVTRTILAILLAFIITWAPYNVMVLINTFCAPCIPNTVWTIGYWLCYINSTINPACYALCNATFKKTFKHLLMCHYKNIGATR

## CCCCC(CC)COC(=O)C=Cc1ccc(OC)cc1 (stereo not drawn)
[1]
  outcome: inactive
[2]
  outcome: inactive

## CC1=NN(c2cc(Cl)c(S(=O)(=O)O)cc2Cl)C(=O)C1N=Nc1ccc(S(=O)(=O)O)cc1 (stereo not drawn)
[3]
  outcome: inactive
[4]
  outcome: inactive
[5]
  AC50: 10 µM (active)

## O=C(O)/C=C\C(=O)O
[6]
  outcome: inactive
[3]
  outcome: inactive
[4]
  outcome: inactive
[5]
  outcome: inactive

## Clc1ccccn1
[7]
  outcome: inactive

## C[N+](C)(C)CC(=O)[O-]
[8]
  outcome: inactive

## CCO[Si](OCC)(OCC)c1ccccc1
[6]
  outcome: inactive

## OC(C(F)(F)F)(C(F)(F)F)C(O)(C(F)(F)F)C(F)(F)F
[9]
  AC50: 18.9 µM (active)
  outcome: inactive
[10]
  AC50: 0.218 µM (active)
  outcome: inactive
[11]
  AC50: 5.86 µM (active)
  outcome: inactive
[12]
  AC50: 7.66 µM (active)
  outcome: inactive

## COc1ccc(C(=O)c2ccccc2O)c(O)c1
[1]
  outcome: inactive
[2]
  AC50: 81.7 µM (active)

## CN(C)CCC(c1ccc(Cl)cc1)c1ccccn1 (stereo not drawn)
[7]
  AC50: 10.3 µM (active)
[13]
  outcome: inactive
[14]
  outcome: inactive

## COC(=O)c1ccccc1
[8]
  outcome: inactive

## Oc1ccc2c(c1)Cc1ccccc1-2
[15]
  AC50: 29.4 µM (active)
[16]
  outcome: inactive
[17]
  outcome: inactive
[18]
  AC50: 38.1 µM (active)

## COc1ccc2cc3[n+](cc2c1OC)CCc1cc2c(cc1-3)OCO2
[13]
  AC50: 0.0926 µM (active)
[14]
  AC50: 0.106 µM (active)

## CC(O)(c1ccc(Cl)cc1)c1ccc(Cl)cc1
[15]
  AC50: 46.1 µM (active)
[16]
  outcome: inactive
[17]
  outcome: inactive
[18]
  AC50: 61.6 µM (active)

## Cc1oc(C)c(C(=O)Nc2ccccc2)c1C
[19]
  outcome: inactive

## CNCCC(Oc1ccc(C(F)(F)F)cc1)c1ccccc1 (stereo not drawn)
[13]
  AC50: 2.58 µM (active)
[14]
  AC50: 4.19 µM (active)

## O=[Se](O)O
[19]
  AC50: 1.64 µM (active)
[20]
  AC50: 31.7 µM (active)

## CO[C@H]1C[C@@H]2CC[C@@H](C)[C@@](O)(O2)C(=O)C(=O)N2CCCC[C@H]2C(=O)O[C@H]([C@H](C)C[C@@H]2CC[C@@H](O)[C@H](OC)C2)CC(=O)[C@H](C)/C=C(\C)[C@@H](O)[C@@H](OC)C(=O)[C@H](C)C[C@H](C)\C=C/C=C/C=C/1C
[20]
  outcome: inactive

## CC(COc1ccccc1)N(CCCl)Cc1ccccc1 (stereo not drawn)
[15]
  AC50: 31.6 µM (active)
[16]
  outcome: inactive
[17]
  outcome: inactive
[18]
  outcome: inactive

## O=C(CCCCCCC(=O)Nc1ccccc1)NO
[19]
  outcome: inactive
[20]
  outcome: inactive
